Test [1] can be described thus: reduced mouse 2C T cell binding to pMHC/ICAM-1 vesicles – MLPCN validation set, flow cytometry, LFA-1/ICAM-1 modulator project, pilot screen (AID 2523;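 active = response below a set limit, under 55% cells CD8-positive and vesicle-bound, and CD8 cells' 90th-percentile brightness under 279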;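 as to vesicle binding response: mean PE anti-B7-1 fluorescence of CD8+ cells relative to row control; 100% = QL9-loaded vesicles with DMSO vehicle in the same plate row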). The note with it: 2C mouse CD8+ T cells, at 7 µM, stronger effect = lower value; double positive events: measured here: CD8+/vesicle+ event percentage.
The target of test [2] is Integrin beta-1 (Homo sapiens) + Integrin alpha-4 (Homo sapiens) (UniProt P13612+P05556). Put plainly: alpha4beta1 integrin LIBS antibody binding reduction – U937 cells, HUTS-21 mAb, flow cytometry, validation set, VLA-4 allosteric modulator project, pilot screen (AID 2674;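 active = inhibition above 50%, about 3 SD of the validation set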;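 also: antibody binding induced by the VLA-4 ligand LDV present at three times its Kd; 0% = LDV ligand with antibody and no compound and 100% = antibody without LDV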). Particulars: HUTS-21 LIBS mAb binding, at 6.7 µM, stronger effect = higher value, binding induced by LDV ligand. (Flow cytometry measures light scatter and fluorescence of single cells or particles in a stream.)
Integrin beta-1 (Homo sapiens) + Integrin alpha-4 (Homo sapiens), sequence (P05556 whole entry, looked up): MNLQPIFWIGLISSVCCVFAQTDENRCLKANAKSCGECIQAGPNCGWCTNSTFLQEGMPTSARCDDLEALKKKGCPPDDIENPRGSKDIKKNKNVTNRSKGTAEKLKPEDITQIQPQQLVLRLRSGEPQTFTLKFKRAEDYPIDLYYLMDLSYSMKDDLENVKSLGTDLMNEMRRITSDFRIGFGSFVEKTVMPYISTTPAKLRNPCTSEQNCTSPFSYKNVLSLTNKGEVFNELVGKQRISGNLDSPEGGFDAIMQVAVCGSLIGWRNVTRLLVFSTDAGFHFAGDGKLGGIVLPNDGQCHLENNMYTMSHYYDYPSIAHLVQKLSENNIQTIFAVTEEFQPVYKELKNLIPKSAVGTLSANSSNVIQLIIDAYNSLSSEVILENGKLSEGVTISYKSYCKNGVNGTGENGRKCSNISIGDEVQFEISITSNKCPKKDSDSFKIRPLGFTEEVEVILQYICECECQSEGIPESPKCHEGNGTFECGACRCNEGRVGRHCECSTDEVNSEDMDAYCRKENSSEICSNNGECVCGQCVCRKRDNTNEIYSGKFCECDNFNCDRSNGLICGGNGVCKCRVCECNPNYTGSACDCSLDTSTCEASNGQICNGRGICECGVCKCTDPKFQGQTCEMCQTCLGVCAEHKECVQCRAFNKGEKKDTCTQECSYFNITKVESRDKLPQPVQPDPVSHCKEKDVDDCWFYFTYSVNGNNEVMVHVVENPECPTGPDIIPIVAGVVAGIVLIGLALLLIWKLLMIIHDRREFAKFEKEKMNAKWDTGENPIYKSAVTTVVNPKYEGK
Integrin beta-1 (Homo sapiens) + Integrin alpha-4 (Homo sapiens), sequence (P13612 whole entry, looked up): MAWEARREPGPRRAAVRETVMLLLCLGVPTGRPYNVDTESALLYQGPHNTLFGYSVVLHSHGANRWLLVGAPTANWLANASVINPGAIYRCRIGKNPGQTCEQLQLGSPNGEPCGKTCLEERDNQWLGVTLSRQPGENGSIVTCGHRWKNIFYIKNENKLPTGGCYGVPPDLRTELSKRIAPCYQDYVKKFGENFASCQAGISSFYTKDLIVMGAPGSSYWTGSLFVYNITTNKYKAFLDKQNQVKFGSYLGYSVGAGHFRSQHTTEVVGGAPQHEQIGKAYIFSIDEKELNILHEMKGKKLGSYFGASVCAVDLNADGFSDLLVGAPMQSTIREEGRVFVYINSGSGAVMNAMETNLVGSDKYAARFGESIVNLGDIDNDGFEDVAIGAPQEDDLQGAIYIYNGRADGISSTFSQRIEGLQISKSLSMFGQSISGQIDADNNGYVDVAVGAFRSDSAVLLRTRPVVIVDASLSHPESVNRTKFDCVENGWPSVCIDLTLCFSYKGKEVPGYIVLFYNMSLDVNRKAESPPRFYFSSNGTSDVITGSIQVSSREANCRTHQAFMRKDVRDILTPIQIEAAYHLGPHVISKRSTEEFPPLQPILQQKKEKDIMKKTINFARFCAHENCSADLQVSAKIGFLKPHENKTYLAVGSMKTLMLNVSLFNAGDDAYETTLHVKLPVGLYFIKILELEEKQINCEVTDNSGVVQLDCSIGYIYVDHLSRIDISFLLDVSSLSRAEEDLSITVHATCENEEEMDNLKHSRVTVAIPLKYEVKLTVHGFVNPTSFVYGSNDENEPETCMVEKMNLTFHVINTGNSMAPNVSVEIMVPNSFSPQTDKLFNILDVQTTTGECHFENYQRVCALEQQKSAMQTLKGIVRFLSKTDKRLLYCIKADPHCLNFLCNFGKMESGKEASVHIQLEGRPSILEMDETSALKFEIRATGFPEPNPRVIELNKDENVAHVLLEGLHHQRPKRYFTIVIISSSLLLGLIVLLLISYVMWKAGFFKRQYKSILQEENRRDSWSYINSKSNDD

Test [3] can be described thus: calorie-restriction mimetic ROS inhibitors, yeast – validation compound set, pilot screen (AID 2706;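 active = superoxide response below 65% of plate, a cut near 3 SD across the whole screen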;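 also: yeast exposed to compound for one week at 30 degrees C before staining; 100% = mean of all compound wells on the same plate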). The note with it: S. cerevisiae aging, superoxide DHE fluorescence; at 10 µM, stronger effect = lower value.
Test [4] deals with Beta-adrenergic receptor kinase 1 (Homo sapiens) (UniProt P25098). Put plainly: GRK2 binders displacing RNA aptamer, biochemical, validation, human GRK2, bead flow cytometry (AID 488806;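 active = aptamer binding inhibition above 30%, about 3 SD of noise from non-fluorescent compounds; inactive = inhibition at or below 30%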). The note with it: bead-bound GRK2, FAM-aptamer displacement, at 10 µM, stronger effect = higher value.
Beta-adrenergic receptor kinase 1 (Homo sapiens), sequence (P25098 whole entry, looked up): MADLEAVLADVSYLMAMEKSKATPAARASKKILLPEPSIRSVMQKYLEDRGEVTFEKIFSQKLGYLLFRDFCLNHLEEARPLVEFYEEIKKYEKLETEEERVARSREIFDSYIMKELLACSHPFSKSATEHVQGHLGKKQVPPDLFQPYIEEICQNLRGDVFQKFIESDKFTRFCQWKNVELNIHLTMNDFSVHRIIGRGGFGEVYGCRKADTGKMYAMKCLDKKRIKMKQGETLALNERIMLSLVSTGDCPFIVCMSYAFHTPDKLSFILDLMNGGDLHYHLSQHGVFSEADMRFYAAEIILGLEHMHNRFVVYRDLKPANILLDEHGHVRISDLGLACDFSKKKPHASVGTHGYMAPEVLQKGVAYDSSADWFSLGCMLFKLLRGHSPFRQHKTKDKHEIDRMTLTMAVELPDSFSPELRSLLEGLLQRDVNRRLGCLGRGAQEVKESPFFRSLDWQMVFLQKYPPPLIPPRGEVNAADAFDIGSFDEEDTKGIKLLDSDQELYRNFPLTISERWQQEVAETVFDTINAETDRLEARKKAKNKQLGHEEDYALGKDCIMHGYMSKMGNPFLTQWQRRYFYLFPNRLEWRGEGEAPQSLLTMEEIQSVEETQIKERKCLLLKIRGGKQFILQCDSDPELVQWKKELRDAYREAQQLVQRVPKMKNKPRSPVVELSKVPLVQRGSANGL
Test [5] concerns the target AP-2 complex subunit beta (Homo sapiens) (UniProt P63010). Put plainly: beta-arrestin/AP2 interaction blockers – biochemical, validation set, GST-AP2 beads, flow cytometry, pilot screen (AID 504541;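 active = inhibition above 54%, about 3 SD of non-fluorescent compounds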;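 also: AP2 carries R879A mutation and is captured from E. coli lysate; bead-bound FITC arrestin peptide fluorescence measuring arrestin peptide binding to AP2; 0% = DMSO wells and 100% = excess unlabeled arrestin peptide control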). The note with it: FITC arrestin peptide, at 10 µM, stronger effect = higher value, AP2 beta2 appendage fragment, R879A mutant.
Test [6] can be described thus: cytosolic pH regulators acting via V-ATPase – S. cerevisiae, pHLuorin, HTS validation (AID 504600; in the data active = response above about 15%;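 also: plate controls were DMSO for no effect and reference compound for full effect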). The note with it: V-ATPase proton transport, at 10 µM, stronger effect = higher value.
Test [7] deals with anti-desmoglein-3 scFv antibody binding to human DSG3. Put plainly: blockers of pathogenic pemphigus antibody–desmoglein-3 binding – biochemical, validation compound set, bead-based, flow cytometry, pilot screen (AID 588368;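 active = binding below the plate cutoff, the plate median minus 3 SD, with a reading above zero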;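 also: signal is the median channel fluorescence of bead-bound GFP antibody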). Particulars: Protein G beads, DSG3-Fc, scFv-GFP binding, at 10 µM, stronger effect = lower value.
The nature of test [8]: Nile Red efflux blockade in pump-expressing yeast – validation compound set, multiplex, phenotypic, pilot screen (AID 588506;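 active = efflux inhibition above 0.42, the validation set average plus 4 SD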;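 also: Nile Red retained in cells so higher fluorescence means more efflux inhibition; 0 = negative control wells and 1 = enniatin B 25 µM full block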). Particulars: S. cerevisiae pump-expressing triplex, Nile Red efflux flow cytometry; at 10 µM; stronger effect = higher value; the pumps come from Candida albicans.
For test [9], the target named is ATP-binding cassette sub-family B member 6 (Homo sapiens) (UniProt Q9NP58). Briefly: blockers of ABCB6-driven porphyrin uptake – K562-ABCB6 cells, flow cytometry, validation set, pilot screen (AID 588550).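 Also: 0% = DMSO wells and 100% = benzethonium chloride 70 µM positive control.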 Particulars: K562-ABCB6 porphyrin accumulation, 1 h, at 10 µM, stronger effect = higher value.
ATP-binding cassette sub-family B member 6 (Homo sapiens), sequence (Q9NP58 whole entry, looked up): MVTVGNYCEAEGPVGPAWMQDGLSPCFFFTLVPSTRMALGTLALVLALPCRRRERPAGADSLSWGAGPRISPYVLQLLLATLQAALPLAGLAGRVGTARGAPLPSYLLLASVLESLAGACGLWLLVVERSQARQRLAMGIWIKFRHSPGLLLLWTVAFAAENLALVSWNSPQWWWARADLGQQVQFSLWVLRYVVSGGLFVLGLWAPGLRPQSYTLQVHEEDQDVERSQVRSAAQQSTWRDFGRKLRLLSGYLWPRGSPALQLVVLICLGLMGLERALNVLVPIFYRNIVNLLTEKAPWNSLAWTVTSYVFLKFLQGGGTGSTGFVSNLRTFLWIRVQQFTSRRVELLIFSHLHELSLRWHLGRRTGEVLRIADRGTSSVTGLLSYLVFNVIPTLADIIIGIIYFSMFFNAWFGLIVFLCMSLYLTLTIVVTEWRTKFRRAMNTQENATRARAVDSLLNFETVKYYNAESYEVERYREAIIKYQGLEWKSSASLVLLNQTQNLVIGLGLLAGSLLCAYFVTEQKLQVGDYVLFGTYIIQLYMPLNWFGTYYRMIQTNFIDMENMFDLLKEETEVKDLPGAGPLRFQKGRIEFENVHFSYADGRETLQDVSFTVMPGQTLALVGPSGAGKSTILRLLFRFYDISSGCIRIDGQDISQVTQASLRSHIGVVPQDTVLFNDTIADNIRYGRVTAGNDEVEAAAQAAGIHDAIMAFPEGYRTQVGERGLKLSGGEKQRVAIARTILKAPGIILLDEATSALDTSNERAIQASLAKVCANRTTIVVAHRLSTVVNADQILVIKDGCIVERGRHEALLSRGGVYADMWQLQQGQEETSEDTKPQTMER
Test [10] can be described thus: AML differentiation inducers, ER-HoxA9 marrow cells – cell-based, GFP/MAC1 double positive, flow cytometry, validation set, primary screen (AID 588685;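 active = differentiation response of at least 50%, scaled between solvent and reference control, from cells with both markers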;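 also: compound exposure lasts four days before antibody staining and flow analysis; 0% = DMSO wells and 100% = 5 µM fulvestrant positive control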). The note with it: stronger effect = higher value, normalized: vehicle 0, fulvestrant 100.

This is an account of results in PubChem BioAssay.

Active and inactive are the calls of the source.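 The calls were made as follows, unless noted: active = inhibition above the screen-wide mean plus 3 SD, about 51%; inactive = the rest.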

AP-2 complex subunit beta (Homo sapiens), sequence (P63010 whole entry, looked up, the tested form may be a part, one chain of several): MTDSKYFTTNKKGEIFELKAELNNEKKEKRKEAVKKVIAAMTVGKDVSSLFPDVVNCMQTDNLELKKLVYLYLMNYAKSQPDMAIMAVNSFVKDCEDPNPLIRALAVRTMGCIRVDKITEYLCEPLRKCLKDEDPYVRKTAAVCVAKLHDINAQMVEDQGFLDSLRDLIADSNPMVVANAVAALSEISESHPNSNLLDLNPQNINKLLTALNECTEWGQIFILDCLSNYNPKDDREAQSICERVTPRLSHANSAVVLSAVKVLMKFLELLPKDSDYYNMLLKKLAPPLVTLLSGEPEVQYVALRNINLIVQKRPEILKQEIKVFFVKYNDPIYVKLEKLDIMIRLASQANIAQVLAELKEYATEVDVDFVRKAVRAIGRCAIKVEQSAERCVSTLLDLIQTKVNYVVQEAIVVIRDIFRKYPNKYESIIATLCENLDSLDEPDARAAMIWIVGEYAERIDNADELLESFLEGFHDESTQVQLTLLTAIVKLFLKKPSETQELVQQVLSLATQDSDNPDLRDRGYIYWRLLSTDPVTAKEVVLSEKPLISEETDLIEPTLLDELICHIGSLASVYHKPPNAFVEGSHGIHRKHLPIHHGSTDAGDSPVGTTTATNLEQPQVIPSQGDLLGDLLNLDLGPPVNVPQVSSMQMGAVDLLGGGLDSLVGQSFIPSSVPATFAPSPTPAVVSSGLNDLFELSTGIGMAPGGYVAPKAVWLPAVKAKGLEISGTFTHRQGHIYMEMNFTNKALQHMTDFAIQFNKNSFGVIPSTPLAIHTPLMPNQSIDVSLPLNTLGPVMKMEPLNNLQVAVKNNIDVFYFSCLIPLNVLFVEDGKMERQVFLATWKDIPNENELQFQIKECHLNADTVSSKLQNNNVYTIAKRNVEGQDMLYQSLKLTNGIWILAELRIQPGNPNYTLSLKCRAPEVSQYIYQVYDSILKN

One may read the inhibition as the drop in the measured response relative to a control, in per cent. In test [1], `Cc1ccc2nc3c(cc(C(=O)NCC4CCCO4)c(=N)n3CCCOC(C)C)c(=O)n2c1` (configuration not stated) showed a double positive events of 62.1%. Besides, the vesicle binding response in test [1] was 176% (inactive). Further, the inhibition in test [2] is 9.09% (inactive); in test [5] it was -3.18% (inactive); in [9], 14% (inactive). Also, in [3], the superoxide response (% of plate) is 82.4% (inactive). In [4], the aptamer binding inhibition is 0% (inactive). In addition, the response in [6] is -20.8% (inactive). In test [7], the binding (% of control) was 100% (inactive). Besides, the efflux inhibition (fraction of control) in [8] was 0.33 (inactive). Besides, in test [10], the differentiation response is -24.4% (inactive).
Consider `O=C(O)CCn1c(=S)n(CCC(=O)O)c2ccccc21`, for which the double positive events in test [1] turned out to be 53.4%. In addition, the vesicle binding response in [1] was 162% (inactive). Also, the inhibition in [2] is 8.15% (inactive); in test [5], 4.52% (inactive); in test [9] it was 5% (inactive). Moreover, in test [3], the superoxide response (% of plate) is 112% (inactive). Besides, the aptamer binding inhibition in test [4] is 4% (inactive). The response in [6] was -0.83% (inactive). Moreover, the binding (% of control) in test [7] is 101% (inactive). Besides, in [8], the efflux inhibition (fraction of control) was -0.05 (inactive). Also, the differentiation response in [10] is -6.66% (inactive).
On to `CCNC(=O)c1sc2cc(C)ccc2c1Cl`, for which the double positive events in test [1] was determined as 60.2%. In [1], the vesicle binding response was 294% (inactive). In addition, the inhibition in test [2] is -10.5% (inactive); in [5], -9.7% (inactive); in test [9], 5% (inactive). In addition, the superoxide response (% of plate) in test [3] is 86.4% (inactive). Further, the aptamer binding inhibition in [4] was -2% (inactive). Also, in test [6], the response is 0.2% (inactive). Moreover, in test [7], the binding (% of control) is 99.5% (inactive). Moreover, the efflux inhibition (fraction of control) in [8] is -0.16 (inactive). Besides, the differentiation response in test [10] is 1.41% (inactive).
In [1], `CC(=O)N=c1sc(S(N)(=O)=O)nn1C` gave a double positive events of 48.1%. For the same compound, in test [1], the vesicle binding response is 166% (inactive). Besides, the results for the inhibition in test [2], in test [5] and in [9] were -9.57% (inactive), -6.47% (inactive) and 8% (inactive), respectively. In addition, in [3], the superoxide response (% of plate) is 97% (inactive). For the same compound, in test [4], the aptamer binding inhibition is 4% (inactive). Also, the response in test [6] was -25.8% (inactive). Also, the binding (% of control) in test [7] was 99.6% (inactive). In test [8], the efflux inhibition (fraction of control) was -0.01 (inactive). In addition, the differentiation response in test [10] is 11.1% (inactive).
As to `COC(=O)c1[nH]c2ccc(F)cc2c1NC(=O)C1=COCCO1`, the double positive events in test [1] was 55.5%. Further, in test [1], the vesicle binding response was 252% (inactive). The inhibition is -3.04% (inactive) in test [2], 1.47% (inactive) in test [5] and 7% (inactive) in [9]. Moreover, the superoxide response (% of plate) in test [3] was 89.2% (inactive). Further, the aptamer binding inhibition in [4] is 1% (inactive). For the same compound, in test [6], the response was -2.26% (inactive). Further, in test [7], the binding (% of control) is 92.8% (inactive). For the same compound, in test [8], the efflux inhibition (fraction of control) is -0.01 (inactive). In addition, the differentiation response in test [10] is 45% (inactive).
On to `COc1ccc2[nH]c(C)c(CN3CCC(C)CC3)c(=O)c2c1`, for which the double positive events in test [1] amounted to 50.2%. Moreover, in test [1], the vesicle binding response is 154% (inactive). The inhibition was -14.2% (inactive) in test [2], -1.75% (inactive) in test [5] and 2% (inactive) in test [9]. The superoxide response (% of plate) in test [3] was 100% (inactive). Besides, the aptamer binding inhibition in test [4] is 2% (inactive). The response in [6] is 4.29% (inactive). In addition, in [7], the binding (% of control) was 98.5% (inactive). The efflux inhibition (fraction of control) in [8] is 0.1 (inactive). Besides, the differentiation response in test [10] is -5.05% (inactive).
`CN(C)C(=O)C(CCN1CCC(O)(c2ccc(Cl)cc2)CC1)(c1ccccc1)c1ccccc1`: the double positive events in [1] was 70.4%. Moreover, in test [1], the vesicle binding response was 180% (inactive). For the same compound, the results for the inhibition in test [2], in test [5] and in [9] were 44% (inactive), 2.98% (inactive) and 2% (inactive), respectively. In test [3], the superoxide response (% of plate) was 86.8% (inactive). Further, the aptamer binding inhibition in [4] is 1% (inactive). Also, the response in [6] was 6.9% (inactive). Moreover, in [7], the binding (% of control) was 104% (inactive). Besides, in [8], the efflux inhibition (fraction of control) was 0.08 (inactive). In addition, the differentiation response in test [10] was -3.02% (inactive).
